Measurements taken from publication PMC7862700, “An all-to-all approach to the identification of sequence-specific readers for epigenetic DNA modifications on cytosine”.

Tests used:
Test in all cases: DAPPL (digital affinity profiling via proximity ligation, sequencing); 10 mM Tris-HCl pH 7.5, 50 mM NaCl, 1 mM DTT, 4% glycerol, room temperature, 30 min; GST-TFs on glutathione beads, 16-mer random dsDNA library, 0.1% formaldehyde crosslink after washing; high values mean tight binding
FEV = biological target: T1, FEV (Homo sapiens, UniProt Q99581 1-238); settings: protein: recombinant; tags: N-terminal GST; dsDNA, one strand shown
T1 sequence: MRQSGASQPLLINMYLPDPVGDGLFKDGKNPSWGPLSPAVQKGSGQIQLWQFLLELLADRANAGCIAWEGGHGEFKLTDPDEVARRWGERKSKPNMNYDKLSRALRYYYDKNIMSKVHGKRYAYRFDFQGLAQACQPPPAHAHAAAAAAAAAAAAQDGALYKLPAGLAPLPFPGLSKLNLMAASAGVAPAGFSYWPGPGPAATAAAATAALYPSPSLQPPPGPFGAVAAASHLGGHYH
Procedure, shortened: (§1)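 After expression in yeast as GST fusions, human transcription factors were bound to glutathione beads, DNA-barcoded and mixed with a tag-only sample. The pools were incubated with 200 nmole of a 16-mer random double-stranded DNA library in Tris/NaCl/DTT/glycerol buffer (30 min, room temperature), washed and crosslinked with 0.1% formaldehyde. Proximity ligation with BsaI/T4 ligase ran for 1 h at 37 °C, before PCR amplification and sequencing on an Illumina NextSeq500. Binding signal is a hexamer's read frequency for a factor divided by its frequency for the tag-only sample.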

ETV5 = ETV5 (Homo sapiens, UniProt P41161 1-510); settings: protein: recombinant; tags: N-terminal GST; dsDNA, one strand shown
ETV5, sequence (P41161 whole entry): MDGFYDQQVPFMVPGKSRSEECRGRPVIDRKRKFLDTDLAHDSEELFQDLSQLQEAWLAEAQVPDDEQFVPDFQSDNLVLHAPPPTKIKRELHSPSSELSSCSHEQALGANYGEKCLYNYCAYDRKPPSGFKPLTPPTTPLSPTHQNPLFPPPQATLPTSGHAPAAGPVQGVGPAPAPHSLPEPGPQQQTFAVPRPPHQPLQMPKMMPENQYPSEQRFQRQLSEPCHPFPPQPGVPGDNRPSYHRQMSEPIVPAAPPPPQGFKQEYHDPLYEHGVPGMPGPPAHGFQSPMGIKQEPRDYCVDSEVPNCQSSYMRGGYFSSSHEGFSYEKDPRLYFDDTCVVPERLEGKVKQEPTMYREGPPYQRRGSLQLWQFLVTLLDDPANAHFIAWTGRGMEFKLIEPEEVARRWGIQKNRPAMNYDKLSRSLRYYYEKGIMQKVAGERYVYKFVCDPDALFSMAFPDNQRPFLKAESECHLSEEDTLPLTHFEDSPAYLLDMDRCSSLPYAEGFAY
Procedure, shortened: as §1

HSF1 = HSF1 (Homo sapiens, UniProt Q00613 1-529); settings: protein: recombinant; tags: N-terminal GST; chain copies: 3; dsDNA, one strand shown
HSF1, sequence (Q00613 whole entry): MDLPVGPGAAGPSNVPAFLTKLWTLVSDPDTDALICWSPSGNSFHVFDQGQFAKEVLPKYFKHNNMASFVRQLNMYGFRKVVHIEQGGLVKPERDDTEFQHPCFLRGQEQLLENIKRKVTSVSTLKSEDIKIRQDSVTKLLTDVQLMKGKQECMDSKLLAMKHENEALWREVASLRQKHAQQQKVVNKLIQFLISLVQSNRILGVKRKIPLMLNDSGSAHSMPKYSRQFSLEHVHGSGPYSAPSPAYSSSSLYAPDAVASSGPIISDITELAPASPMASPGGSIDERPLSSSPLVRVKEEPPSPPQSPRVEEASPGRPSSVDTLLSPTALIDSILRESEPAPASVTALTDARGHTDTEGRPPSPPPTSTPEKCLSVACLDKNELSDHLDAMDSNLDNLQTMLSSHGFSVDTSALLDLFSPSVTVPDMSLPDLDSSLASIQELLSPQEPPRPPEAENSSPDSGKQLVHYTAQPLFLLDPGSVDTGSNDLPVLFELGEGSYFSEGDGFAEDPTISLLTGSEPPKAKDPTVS
Procedure, shortened: as §1

SPIC = biological target: T2, SPIC (Homo sapiens, UniProt Q8N5J4 1-248); settings: protein: recombinant; tags: N-terminal GST; dsDNA, one strand shown
T2 sequence: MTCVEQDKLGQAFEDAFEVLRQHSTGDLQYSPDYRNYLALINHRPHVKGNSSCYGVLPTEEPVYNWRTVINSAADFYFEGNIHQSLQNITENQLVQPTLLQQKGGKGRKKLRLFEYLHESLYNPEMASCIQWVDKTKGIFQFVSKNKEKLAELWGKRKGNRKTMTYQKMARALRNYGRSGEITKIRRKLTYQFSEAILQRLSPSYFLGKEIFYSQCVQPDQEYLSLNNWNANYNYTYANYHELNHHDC
Procedure, shortened: as §1

ELF4 = ELF4 (Homo sapiens, UniProt Q99607 1-663); settings: protein: recombinant; tags: N-terminal GST; dsDNA, one strand shown
ELF4, sequence (Q99607 whole entry): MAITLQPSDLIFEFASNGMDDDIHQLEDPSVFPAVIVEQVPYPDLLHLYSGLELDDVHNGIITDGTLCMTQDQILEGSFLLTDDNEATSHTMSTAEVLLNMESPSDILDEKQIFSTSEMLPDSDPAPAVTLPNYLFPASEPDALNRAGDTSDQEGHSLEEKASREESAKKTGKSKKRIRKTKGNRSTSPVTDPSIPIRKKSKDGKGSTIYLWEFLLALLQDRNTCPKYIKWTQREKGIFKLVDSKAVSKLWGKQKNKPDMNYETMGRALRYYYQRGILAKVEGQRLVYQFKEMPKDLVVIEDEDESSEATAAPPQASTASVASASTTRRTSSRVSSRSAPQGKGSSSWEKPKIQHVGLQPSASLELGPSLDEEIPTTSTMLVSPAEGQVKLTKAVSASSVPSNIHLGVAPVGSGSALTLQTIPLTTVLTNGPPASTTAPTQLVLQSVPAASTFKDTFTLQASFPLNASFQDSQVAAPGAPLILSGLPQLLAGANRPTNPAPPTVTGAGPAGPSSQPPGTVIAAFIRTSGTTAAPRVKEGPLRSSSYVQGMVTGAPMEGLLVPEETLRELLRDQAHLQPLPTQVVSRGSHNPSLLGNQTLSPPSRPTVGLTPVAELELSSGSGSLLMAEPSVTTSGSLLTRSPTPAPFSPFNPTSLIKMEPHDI
Procedure, shortened: as §1

ELK4 = biological target: T3, ELK4 (Homo sapiens, UniProt P28324-2 1-405); settings: protein: recombinant; tags: N-terminal GST; dsDNA, one strand shown
T3 sequence: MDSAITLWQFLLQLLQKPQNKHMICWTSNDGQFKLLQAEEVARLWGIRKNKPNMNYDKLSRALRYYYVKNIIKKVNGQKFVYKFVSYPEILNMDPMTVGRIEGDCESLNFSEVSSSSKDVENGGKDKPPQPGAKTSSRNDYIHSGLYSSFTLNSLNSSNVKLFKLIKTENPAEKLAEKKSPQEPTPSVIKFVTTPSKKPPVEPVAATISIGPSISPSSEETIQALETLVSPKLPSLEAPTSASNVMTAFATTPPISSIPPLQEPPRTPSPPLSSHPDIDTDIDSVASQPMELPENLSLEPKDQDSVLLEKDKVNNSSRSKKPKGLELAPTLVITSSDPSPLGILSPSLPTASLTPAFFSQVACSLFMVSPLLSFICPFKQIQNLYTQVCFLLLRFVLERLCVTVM
Procedure, shortened: as §1

ETV2 = biological target: T4, ETV2 (Homo sapiens, UniProt O00321 1-342); settings: protein: recombinant; tags: N-terminal GST; dsDNA, one strand shown
T4 sequence: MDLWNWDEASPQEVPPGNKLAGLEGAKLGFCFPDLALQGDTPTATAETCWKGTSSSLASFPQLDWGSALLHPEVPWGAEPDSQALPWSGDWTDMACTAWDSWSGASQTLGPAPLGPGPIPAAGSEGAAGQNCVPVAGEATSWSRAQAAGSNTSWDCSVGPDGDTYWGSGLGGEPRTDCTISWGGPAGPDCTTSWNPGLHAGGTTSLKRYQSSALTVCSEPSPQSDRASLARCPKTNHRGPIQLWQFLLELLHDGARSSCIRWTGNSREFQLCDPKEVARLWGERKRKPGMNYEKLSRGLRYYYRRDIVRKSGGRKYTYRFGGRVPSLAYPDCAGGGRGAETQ
Procedure, shortened: as §1

ELF3 = biological target: T5, ELF3 (Homo sapiens, UniProt P78545 1-371); settings: protein: recombinant; tags: N-terminal GST; dsDNA, one strand shown
T5 sequence: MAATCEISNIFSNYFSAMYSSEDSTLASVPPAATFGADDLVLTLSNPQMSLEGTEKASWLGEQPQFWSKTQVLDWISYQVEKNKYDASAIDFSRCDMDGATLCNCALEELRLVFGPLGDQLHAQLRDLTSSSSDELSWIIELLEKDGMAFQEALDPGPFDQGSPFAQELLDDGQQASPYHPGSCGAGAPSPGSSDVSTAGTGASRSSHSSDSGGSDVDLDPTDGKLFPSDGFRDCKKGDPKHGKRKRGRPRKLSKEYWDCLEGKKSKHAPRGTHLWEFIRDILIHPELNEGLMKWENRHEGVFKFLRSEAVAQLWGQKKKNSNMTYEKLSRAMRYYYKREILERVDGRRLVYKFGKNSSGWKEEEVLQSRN
Procedure, shortened: as §1

CRX = CRX (Homo sapiens, UniProt O43186 1-299); settings: protein: recombinant; tags: N-terminal GST; dsDNA, one strand shown
CRX, sequence (O43186 whole entry): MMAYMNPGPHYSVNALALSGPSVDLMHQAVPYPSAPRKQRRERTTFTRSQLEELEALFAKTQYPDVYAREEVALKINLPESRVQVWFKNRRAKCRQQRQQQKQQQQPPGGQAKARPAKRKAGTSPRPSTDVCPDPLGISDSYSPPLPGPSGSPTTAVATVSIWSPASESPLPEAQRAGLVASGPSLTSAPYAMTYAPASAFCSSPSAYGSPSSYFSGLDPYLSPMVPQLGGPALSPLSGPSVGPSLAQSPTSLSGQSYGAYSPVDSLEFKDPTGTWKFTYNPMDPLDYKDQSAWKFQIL
Procedure, shortened: as §1

ETV1 = ETV1 (Homo sapiens, UniProt P50549 1-477); settings: protein: recombinant; tags: N-terminal GST; dsDNA, one strand shown
ETV1, sequence (P50549 whole entry): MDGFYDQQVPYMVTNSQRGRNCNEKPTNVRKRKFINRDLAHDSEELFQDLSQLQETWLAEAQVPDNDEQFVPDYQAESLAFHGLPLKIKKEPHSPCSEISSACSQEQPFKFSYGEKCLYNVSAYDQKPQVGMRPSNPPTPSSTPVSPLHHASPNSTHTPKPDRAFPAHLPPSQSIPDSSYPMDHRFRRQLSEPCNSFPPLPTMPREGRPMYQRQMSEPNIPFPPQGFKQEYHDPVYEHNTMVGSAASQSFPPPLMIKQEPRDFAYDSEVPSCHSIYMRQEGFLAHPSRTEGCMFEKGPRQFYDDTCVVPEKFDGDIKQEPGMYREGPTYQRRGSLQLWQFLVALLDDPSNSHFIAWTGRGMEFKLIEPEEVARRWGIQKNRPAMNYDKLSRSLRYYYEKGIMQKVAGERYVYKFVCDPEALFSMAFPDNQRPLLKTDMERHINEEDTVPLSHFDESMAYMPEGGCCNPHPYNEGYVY
Procedure, shortened: as §1

CGCTCT
binding signal (FEV): 1.27 fold enrichment (6-mer frequency, TF over GST control) | binding signal (ETV5): 1.34 fold enrichment (6-mer frequency, TF over GST control) | binding signal (HSF1): 1.17 fold enrichment (6-mer frequency, TF over GST control) | binding signal (SPIC): 1.31 fold enrichment (6-mer frequency, TF over GST control) | binding signal (ELF4): 1.39 fold enrichment (6-mer frequency, TF over GST control) | binding signal (ELK4): 1.07 fold enrichment (6-mer frequency, TF over GST control) | binding signal (ETV2): 1.12 fold enrichment (6-mer frequency, TF over GST control) | binding signal (ELF3): 1.24 fold enrichment (6-mer frequency, TF over GST control) | binding signal (CRX): 1.05 fold enrichment (6-mer frequency, TF over GST control) | binding signal (ETV1): 1.25 fold enrichment (6-mer frequency, TF over GST control)
